High-throughput results from PubChem BioAssay.
Hits are enriched below; roughly 2.2% of the tested compounds scored in any of these assays.
Cardiac RTF inh: cardiac RTF calcium sensitivity inhibitors, primary screen, biochemical, IANBD-TnC fluorescence, EC70 calcium; Troponin I, cardiac muscle (Homo sapiens) + Troponin T, cardiac muscle (Homo sapiens) + …; IANBD-labeled cardiac RTF, Ca2+ fluorescence; inhibition, % at 7.15 µM; hit rate 0.12% among 340,000;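 active = inhibition above the mean inhibition of all tested compounds plus 3 SD, cut at about 17% in these data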;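 also: assay run at fixed EC70 calcium of 1.6 mM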
Myeloid diff MLP: induction of myeloid progenitor differentiation, primary screen, cell-based, flow cytometry, MLPCN library. AID 624256, 2012. ER-HoxA9 myeloid progenitors, lysozyme-GFP differentiation. calls only at 10 µM. hit rate 1% among 360,000;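 active = normalized GFP-positive differentiation at or above the plate's own cutoff, the solvent-only control mean plus 3 SD; inconclusive = no clear call, values can overlap the other calls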;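 also: cells exposed to compound for four days before flow analysis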
RTF Ca sens act: cardiac RTF calcium sensitivity activators, primary screen, biochemical, IANBD-TnC fluorescence, EC20 calcium. activation, % at 7.2 µM. IANBD-labeled TnC RTF fluorescence at EC20 calcium; 0% EC20 calcium, 100% full calcium. Troponin I, cardiac muscle (Homo sapiens) + Troponin T, cardiac muscle (Homo sapiens) + …. hit rate 0.24% among 340,000;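 active = activation above the mean over all tested compounds plus 3 SD, cut at about 30% in these data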;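 also: rise in fluorescence read as greater calcium sensitivity of cardiac thin filaments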
CRFBP-R2 block: antagonists of CRF-BP/CRF-R2 complex, primary screen, cell-based, HEK293, calcium dye fluorescence, uHTS; hit rate 0.59% among 350,000; inhibition, % at 11.8 µM; CRF-induced calcium fluorescence;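 active = inhibition of the ligand-induced calcium signal above about 50% at the single tested concentration, limit read from the data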
CRFBP-R2 agonist: agonists of CRF-BP/CRF-R2 complex, primary screen, cell-based, HEK293, calcium dye fluorescence, uHTS; AID 588473, 2011; activation, % at 13.2 µM; calcium dye fluorescence (FLIPR); percent of saturating CRF peptide response; CRF-binding protein / CRF receptor 2 complex (human); hit rate 0.46% among 350,000;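 active = activation of at least 50%, plus an integration ratio under a set limit after plate pattern correction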;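 also: plate controls were neutral control wells without compound for no effect and CRF at EC100 for full effect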
* = called active by the depositor; i = inactive; ? = inconclusive; . = no result shown; + = active, no number.

SMILES | Cardiac RTF inh | Myeloid diff MLP | RTF Ca sens act | CRFBP-R2 block | CRFBP-R2 agonist
O=C(COC(=O)CNC(=O)c1ccccc1)NCc1ccc2c(c1)OCO2 | -3 | i | -3 | 14 | 0
CC(C)n1c(SCC(=O)N2c3ccccc3Sc3ccccc32)nc2c1c(=O)n(C)c(=O)n2C | 0 | + | 0 | 21 | 1
CN(C)c1cc[n+](Cc2c(Cl)cccc2Cl)cc1 | 1 | + | 2 | -13 | 2
CCCCN(C1CCS(=O)(=O)C1)S(=O)(=O)c1ccc(OC)c(OC)c1 (stereo not drawn) | -4 | i | 10 | -17 | 0
O=C1C[C@@H]2c3c(cccc3CN1Cc1ccccc1F)C[C@@H](O)[C@H]2O | -9 | i | 13 | -6 | 0
CCN(CC)c1ccc(/C=N/N=C(c2ccccc2)c2ccccc2)c(O)c1 | 6 | + | -1 | 6 | 9
CC(C)(C)NC(=O)NC(=O)CN1CCN(c2cccc(Cl)c2)CC1 | -12 | i | 0 | 0 | 2
O=C(CN1C(=O)NC2(CCCC2)C1=O)Nc1nc2c(F)cc(F)cc2s1 | -4 | i | -4 | -10 | -1
CCOC(=O)c1ccc(NC(=S)N(CCCN2CCN(C)CC2)Cc2cccs2)cc1 | -5 | i | -1 | -32 | 10
COc1ccccc1C/C(N)=N/OC(=O)COc1cccc2ccccc12 | 1 | i | 1 | 10 | 2
CCn1c(COC(=O)CNC(=O)c2ccccc2F)nc2cc(S(=O)(=O)N(C)C)ccc21 | -1 | i | 5 | -1 | -1
Cc1ccc2c(c1)c(C)c(C)n2CC(O)Cn1nnc2ccccc21 (stereo not drawn) | -6 | + | 7 | -31 | 1
COc1cc(C=NNC(=O)C(=O)Nc2cccc(Cl)c2)cc(OC)c1O | . | + | . | 0 | 2
CC(C)C(NC(=O)C12CC3CC(CC(C3)C1)C2)C(=O)N/N=C/C1=C(N2CCOCC2)C(=C\c2ccc([N+](=O)[O-])cc2)/CC1 (stereo not drawn) | -7 | + | 2 | -16 | -1
CC(=O)n1nc2nc(C)cc(C)c2c1N | -8 | i | 3 | 1 | 0
COc1ccc(OCC(=O)Nc2c3c(nn2C(C)(C)C)CS(=O)(=O)C3)cc1 | -1 | + | 4 | 14 | 0
COCCN(C(=O)CSc1nc2ccc(C)cc2[nH]1)c1c(N)n(Cc2ccccc2)c(=O)[nH]c1=O | -6 | + | 7 | 6 | 0
C=CCNC(=O)C(=O)Nc1cc2c3c(c1)CCC(=O)N3CCC2 | -7 | i | 2 | 8 | -1
Cc1cccc(C)c1OCC(O)Cn1nnc2ccccc21 (stereo not drawn) | 0 | i | -5 | 65* | -1
O=[N+]([O-])c1cc(/C=N/N/C(=N/c2ccccn2)c2ccccn2)ccc1O | -2 | i | 4 | 64* | 66*
Cc1nc2cc(C(=O)NCc3ccc4c(c3)OCO4)ccc2n1-c1ccc(Br)cc1 | 1 | i | 0 | 65* | -3
CC(C)NC(=O)CN1C(=O)CSc2ccc(S(=O)(=O)N3CCCC3)cc21 | -6 | i | -1 | 64* | 4
Cc1ccc(/C=C/c2nc3ccccc3s2)s1 | -4 | i | 4 | -9 | 12
Cc1c(C(=O)NN)nn(-c2ccc(Cl)cc2)c(=O)c1C#N | -13 | i | 0 | 82* | 1
COc1cccc(OCc2cc(C(=O)NC3CCOCC3)no2)c1 | -3 | + | 3 | 0 | 0
SMILES | Cardiac RTF inh | Myeloid diff MLP | RTF Ca sens act | CRFBP-R2 block | CRFBP-R2 agonist
CC(C)CN1C(=O)C(=O)N(CC(=O)c2ccc[nH]2)C1=O | 1 | i | -2 | 3 | 1
CCOC(=O)c1c(C)[nH]c(C(=O)/C(C#N)=C/c2ccc(OC)c(OC)c2)c1C | 7 | + | -6 | -52 | 3
Brc1ccc(CSc2nnc(Cc3c[nH]c4ccccc34)o2)cc1 | 3 | i | 0 | 50* | -3
C=CCn1c(Cc2ccc(OCC)cc2)nnc1SCC(N)=O | -6 | + | -4 | 16 | -4
CC(C)(C)NC(=S)NCc1ccncc1 | 11 | i | 1 | 6 | 0
CCc1nc2ccccc2c(C(=O)O)c1C | -5 | i | 0 | 14 | 0
CC(=O)N1N=C(c2ccccc2)CC1c1cn(Cc2ccccc2)c2ccccc12 (stereo not drawn) | 2 | i | 0 | 28 | 2
Cc1cc(O)ccc1N/C=C(\C#N)c1nc2ccccc2o1 | -7 | i | -11 | -17 | 1
COc1ccc(/C=C2/SC(=O)N(NS(=O)(=O)c3ccccc3)C2=S)cc1OC | -6 | i | 0 | 52* | 0
CCN(CC)C(=O)C1c2ccccc2Oc2ccccc21 | 2 | + | -8 | 0 | -1
CCCCn1c(N)c(N(CCOC)C(=O)c2ccc(S(=O)(=O)N3CCCCCC3)cc2)c(=O)[nH]c1=O | -2 | i | 0 | -6 | 0
CN(C)c1ccc(CNC(=O)C2Cc3c(-c4ccccc4Oc4ccccc4)ccnc3O2)cc1 (stereo not drawn) | . | i | . | . | .
COc1cc(C=C2NC(=O)NC2=O)ccc1O | . | i | . | 13 | -2
O=C(c1ccccc1)c1nc2ccccc2n(CCCn2c(=O)c(C(=O)c3ccccc3)nc3ccccc32)c1=O | -5 | + | 5 | -1 | 7
COc1ccc(/C=C(\C#N)c2nc3ccccc3[nH]2)cc1O | -1 | i | -6 | -10 | -1
CCCOc1cc(N(CC)CC)ccc1/C=C(/C#N)c1nc2ccc(C)cc2[nH]1 | -189 | ? | 61* | -137 | 107*
N#C/C(=C/c1ccc(N2CCOCC2)o1)C(=O)NC1CCCCC1 | -66 | i | 50* | -37 | 50*
CC(=O)OCc1cc(-c2nn(C)c(=O)c3ccccc23)ccc1C | -6 | i | 7 | 9 | 0
CC(=O)c1ccc(NC(=O)CCc2nnc3ccc(N4CCC5(CC4)OCCO5)nn23)cc1 | -5 | i | -3 | 65* | 1
CC1N(C)c2cccc3cccc(c23)N1C | -14 | + | 5 | -16 | -4
COc1ccc(-c2noc(CN(C)C(=O)Nc3ccccc3)n2)cc1 | 3 | i | 1 | -6 | 0
CCCOc1ccc(C(=O)NNC(=S)NC(=O)c2ccco2)cc1 | -1 | i | 0 | -15 | 137*
